Screens from PubChem.
TDP1 cell CPT – qHTS for Inhibitors of human tyrosyl-DNA phosphodiesterase 1 (TDP1): qHTS in cells in presence of CPT | chicken DT40 Tdp1-/-;hTDP1 cells + 20 nM CPT, ATP luminescence, 48 h | Potency, µM (titrated, usually from 46.2 µM), without a hit: at the top dose activity change, negative = growth inhibition, most hits filed as inhibitors | hit rate 12% among 420,000 | AID 686979, 2013; further: potency means the concentration at half of the fitted maximal effect; nearly all actives have a fitted effect of over 55% in size
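Cell growth measured by CellTiter-Glo luminescence after a minimum 48 h, 37 C compound exposure with 20 nM CPT in Tdp1-knockout DT40 cells stably expressing hTDP1, seeded 400/well; qHTS titration format.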
IL1B secr inh – qHTS for Inhibitors of Inflammasome Signaling: IL-1-beta AlphaLISA Primary Screen; THP-1 LPS/ATP IL-1B secretion, AlphaLISA, 16 h; active compounds read low; activity change, % at 57.5 µM; hit rate 4.7% among 360,000; in the data active means activity change below about -50%; inconclusive means mostly about -30% to -49%
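Secreted IL-1B measured by AlphaLISA bead assay after 16 h compound exposure of THP-1 cells; compounds (final up to 57.5 uM) added 1 h before LPS (250 ng/mL) and ATP (1.25 mM) stimulation; lower signal means less secretion.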
TDP1 cell noCPT – qHTS for Inhibitors of human tyrosyl-DNA phosphodiesterase 1 (TDP1): qHTS in cells in absence of CPT; DT40 Tdp1-/- hTDP1 cells, no CPT, ATP luminescence, 48 h; Potency, µM (series often up to 46.2 µM), inactives show at the highest dose activity change, negative = growth inhibition, actives largely listed as inhibitors; hit rate 15% among 420,000; AID 686978, 2013; further: potency means the concentration at half of the fitted maximal effect; nearly all actives have a fitted effect of over 55% in size
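Seeded 400 DT40-hTDP1 cells/well (vehicle DMSO, no 20 nM CPT); pinned compounds; ≥48 hr at 37 °C; CellTiter-Glo luminescence as viability measure.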
HT1080NT lethal – qHTS for induction of synthetic lethality in tumor cells producing 2HG: qHTS for the HT-1080-NT fibrosarcoma cell line; HT-1080-NT fibrosarcoma viability, CellTiter-Glo ATP luminescence, 48 h; hit rate 1.6% among 360,000; AID 686970, 2013; Potency, µM (series often up to 46.1 µM), inactives show at the highest dose activity, negative = less viability, usual class: cytotoxic;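 further: NT is the 2HG producing partner of a matched IDH1 knockdown line; potency means the concentration at half of the fitted maximal effect; 0% = DMSO-treated cells and -100% = media-only wells without cells; nearly all actives have a fitted effect of over 55% in size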
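Viability by CellTiter-Glo luminescence after 48 h compound exposure at 37C of HT-1080-NT cells (750/well, RPMI, 5% FBS). % activity scaled between DMSO wells and medium-only wells, then curve-fitted and categorized by curve class.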
HT1080 IDH1KD tx – qHTS for induction of synthetic lethality in tumor cells producing 2HG: qHTS for the HT-1080-IDH1KD cell line | HT-1080 IDH1 knockdown viability, ATP luminescence, 48 h | Potency, µM (titrated, usually from 46.1 µM), for inactives: at the top dose activity, negative = toxicity, hits mostly cytotoxic | hit rate 2% among 360,000 | AID 686971, 2013;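 further: potency means the concentration at half of the fitted maximal effect; 0% = DMSO wells and -100% = cell-free medium wells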
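HT-1080-IDH1KD cells (IDH1 knocked down), 750/well in RPMI with 5% FBS, treated with compound 48 h at 37 degrees C. Viability by CellTiter-Glo luminescence, normalised to DMSO and no-cell wells; concentration-response curves classed.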
The depositor's hits bear a star; ? = inconclusive; . = no result shown. Most compounds without a hit are left out; they make up all but 19% or so of the library. Unless noted, the call rests on the fitted dose curve; in most records, active means well fitted curve in the direction sought with a large enough effect; inconclusive means small, poorly fitted or top-dose-only effect, or another doubt; inactive means no such curve, though single readings can be large; an effect the other way counts as inactive or inconclusive. Unless noted, on the % scale 0 is the no-effect control and ±100 the full control effect.

SMILES	TDP1 cell CPT	IL1B secr inh	TDP1 cell noCPT	HT1080NT lethal	HT1080 IDH1KD tx
COC(=O)c1c(NC(=O)c2nc3nc(C)cc(C(F)F)n3n2)sc2c1CCC2	?	-27	16µM*	2%	0%
CCN(C(=O)Cc1ccccc1OC)c1nnc(-c2ccncc2)s1	?	2	15µM*	?	-5%
COc1ccc(C(=O)NCCn2cc(SCc3cc(C)ccc3C)c3ccccc32)cc1	13µM*	.	?	.	.
CC(Nc1cc(N2CCN(C(=O)C(C)(C)C)CC2)ccc1[N+](=O)[O-])c1ccccc1 (stereo not given)	?	-29	23µM*	-11%	-27%
O=C(N[C@@H]1C/C=C\C[C@@H](CC(=O)N(CCO)Cc2ccccc2)C(=O)NC[C@H](c2ccccc2)OC1=O)OCC1c2ccccc2-c2ccccc21	2.6µM*	-6	7.3µM*	?	-21%
CCOC(=O)CCc1c(C)n[nH]c1C	-1%	13	-20%	6%	4%
Cc1ccc(N2CC(C)Cn3c2nc2c3c(=O)n(CC(=O)O)c(=O)n2C)cc1 (stereo not given)	0%	.	15%	.	.
COc1ccc(C)cc1-n1nnnc1SCC(=O)NC1CCS(=O)(=O)C1 (stereo not given)	-6%	0	15%	6%	3%
CCCn1c(SCC(=O)Nc2ccc(S(=O)(=O)N3CCOCC3)cc2)n[nH]c1=O	-8%	2	-2%	0%	0%
Cc1c2cnn(CC(=O)NCCCN3CC(C)CC(C)C3)c(=O)c2c(C)n1Cc1ccccc1Cl (stereo not given)	?	-58*	?	?	?
OC(CNC1CCCCC1)CON=C1CCSc2c(Cl)cccc21 (stereo not given)	23µM*	?	8.2µM*	-22%	?
CCc1ccc(-c2cc(C)no2)cc1S(=O)(=O)N1CCC(C)CC1	?	39	23µM*	3%	-17%
Cc1cc(C)cc(NC(=O)CSc2nc3c(oc4ccccc43)c(=O)n2-c2ccccc2)c1	-16%	-14	?	12%	0%
Cc1c(Cl)cccc1NC(=O)CN1C(=O)CCn2nc(-c3cccn3C)cc21	-6%	.	-24%	.	.
Cc1ccc(C(=O)c2oc3ccccc3c2NC(=O)c2cc(-c3cc(C)ccc3O)n[nH]2)cc1	16µM*	58	13µM*	29%	9%
O=C(Nc1ccccc1)c1nc[nH]c1C(=O)NCCCCNC(=O)c1[nH]cnc1C(=O)Nc1ccccc1	6.5µM*	-16	12µM*	11%	5%
CCN(C(=O)C1CCN(S(=O)(=O)c2ccc3c(c2)CCCN3C(=O)C2CCC2)CC1)c1cccc(C)c1	16µM*	.	18µM*	.	.
CCOc1ccc(NC(=O)CN(C)C(=O)c2c(-c3c(F)cccc3Cl)noc2C)cc1OCC	?	-8	-21%	-4%	-4%
CC(C)=CCc1c(O)c(CC=C(C)C)c2c(c1O)C(=O)CC(c1ccc(O)cc1)O2 (stereo not given)	?	29	18µM*	?	?
O=C(c1ccc2c(=O)n(CC3CCCO3)c(=S)[nH]c2c1)N1CCN(C(=O)c2ccco2)CC1 (stereo not given)	?	.	?	10%	-1%
COc1ccc(-c2csc(N3CCN(c4cc(C)nc5ccccc45)CC3)n2)cc1OC	15µM*	-101*	15µM*	?	16µM*
Cn1c(=O)c(C(=O)NC2CCCCCC2)c(O)c2ccccc21	-6%	32	-17%	7%	4%
O=C1C=C(c2ccccc2)C(c2ccccc2)C1 (stereo not given)	2%	17	-10%	2%	-10%
CC[C@]12c3[nH]c4ccc(Cl)cc4c3CCN1C(=O)[C@@H](CC(=O)NCc1ccc(OC)c(OC)c1)C[C@@H]2C(=O)N1CCN(C(=O)C2CC2)CC1	?	-1	16µM*	-3%	-6%
C#Cc1cccc(Nc2nc(NCc3ccccc3)nc3ccsc23)c1	9.2µM*	0	10µM*	?	?
COc1ccc(C(O)C(CN2CCOCC2)c2ccccc2)cc1F (stereo not given)	-23%	-10	-28%	8%	5%
Cn1cc(-c2ccccc2C(=O)O)c(=O)c2cc(Cl)ccc21	-6%	-15	-16%	-14%	-3%
